# Results reported in the supplement of paper PMC4022240.
# ± gives the standard deviation.
# T1: HaloTag-ATRX ADD domain (163-292)
# T1 chain: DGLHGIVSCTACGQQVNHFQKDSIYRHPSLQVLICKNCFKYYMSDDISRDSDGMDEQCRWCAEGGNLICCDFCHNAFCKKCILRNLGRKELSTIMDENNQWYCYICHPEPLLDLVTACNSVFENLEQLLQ
# Columns and labels:
# Test in all cases: peptide microarray binding signal (635 nm), min-max normalized on array (fraction of array maximum); higher = stronger binding
# Conditions in all cases: peptide region: H3 11-23
# [1] = molecular target: T1, HaloTag-ATRX ADD domain (163-292)
# Summary of the method: (§1)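 Triplicate spots of histone 13-mer peptide–cellulose conjugates with a Cy3 tracer were printed on nitrocellulose and probed for 1 h at 4°C with biotin-labelled HaloTag reader fusions (10 nM to 1 μM) plus streptavidin-Alexa Fluor 647 or rabbit histone antibodies (1:10,000 to 1:2,000) plus anti-rabbit Alexa 647. An Axon GenePix 4000B read the 635 nm channel. Binding signal is the spot-triplicate mean intensity after min-max scaling within each library.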
# [2] = molecular target: HaloTag-ING2 PHD (mouse Ing2 200-280)
# Summary of the method: as §1
# [3] = molecular target: anti-H3K4me3 antibody ab8580
# Summary of the method: as §1
# [4] = molecular target: anti-H3K9me3 antibody ab8898
# Summary of the method: as §1
# [5] = peptide modifications: H3R17me2a, binder concentration: 1:2,000 dilution
# [6] = peptide modifications: H3R17me2a, binder concentration: 1:10,000 dilution
# [7] = peptide modifications: H3R17me1 H3K18me3, binder concentration: 1:2,000 dilution
# [8] = peptide modifications: H3R17me1 H3K18me3, binder concentration: 1:10,000 dilution
# [9] = peptide modifications: H3R17me2s H3K18me2, binder concentration: 1:2,000 dilution
# [10] = peptide modifications: H3R17me2s H3K18me2, binder concentration: 1:10,000 dilution
# [11] = peptide modifications: H3R17me1 H3K18me2, binder concentration: 1:2,000 dilution
# [12] = peptide modifications: H3R17me1 H3K18me2, binder concentration: 1:10,000 dilution
# [13] = peptide modifications: H3R17cit H3K18me3, binder concentration: 1:2,000 dilution
# [14] = peptide modifications: H3R17cit H3K18me3, binder concentration: 1:10,000 dilution
# [15] = peptide modifications: H3R17me1 H3K18ac, binder concentration: 1:2,000 dilution
# [16] = peptide modifications: H3R17me1 H3K18ac, binder concentration: 1:10,000 dilution
# [17] = peptide modifications: H3R17me2s H3K18me1, binder concentration: 1:2,000 dilution
# [18] = peptide modifications: H3R17me2s H3K18me1, binder concentration: 1:10,000 dilution
# [19] = peptide modifications: H3R17me2s H3K18me3, binder concentration: 1:2,000 dilution
# [20] = peptide modifications: H3R17me2s H3K18me3, binder concentration: 1:10,000 dilution
# [21] = peptide modifications: H3R17cit H3K18me2, binder concentration: 1:2,000 dilution
# [22] = peptide modifications: H3R17cit H3K18me2, binder concentration: 1:10,000 dilution
# [23] = peptide modifications: H3R17me1, binder concentration: 1:2,000 dilution
# [24] = peptide modifications: H3R17me1, binder concentration: 1:10,000 dilution
binder,measurement,setting,value
TGGKAPRKQLATK [H3 11-23 T G G K A P Rme2a K Q L A T K],peptide microarray binding signal,"[1]; peptide modifications: H3R17me2a, binder concentration: 50 nM",0.0047 ± 0.00017
same,peptide microarray binding signal,"[1]; peptide modifications: H3R17me2a, binder concentration: 500 nM",0.00767 ± 0.00072
same,peptide microarray binding signal,"[2]; peptide modifications: H3R17me2a, binder concentration: 10 nM",0.00328 ± 9.3e-05
same,peptide microarray binding signal,"[2]; peptide modifications: H3R17me2a, binder concentration: 100 nM",0.00921 ± 0.0033
same,peptide microarray binding signal,[3]; [5],0.001001 ± 8.5e-06
same,peptide microarray binding signal,[3]; [6],0.000742
same,peptide microarray binding signal,[4]; [5],0.00116 ± 7.7e-05
same,peptide microarray binding signal,[4]; [6],0.00156 ± 3e-05
TGGKAPRKQLATK [H3 11-23 T G G K A P Rme Kme3 Q L A T K],peptide microarray binding signal,"[1]; peptide modifications: H3R17me1 H3K18me3, binder concentration: 50 nM",0.0105 ± 0.00069
same,peptide microarray binding signal,"[1]; peptide modifications: H3R17me1 H3K18me3, binder concentration: 500 nM",0.0187 ± 0.002
same,peptide microarray binding signal,"[2]; peptide modifications: H3R17me1 H3K18me3, binder concentration: 10 nM",0.00901 ± 0.00033
same,peptide microarray binding signal,"[2]; peptide modifications: H3R17me1 H3K18me3, binder concentration: 100 nM",0.014 ± 0.0016
same,peptide microarray binding signal,[3]; [7],0.468 ± 0.19
same,peptide microarray binding signal,[3]; [8],0.29 ± 0.07
same,peptide microarray binding signal,[4]; [7],0.0548 ± 0.023
same,peptide microarray binding signal,[4]; [8],0.0168 ± 0.0037
TGGKAPRKQLATK [H3 11-23 T G G K A P Rme2s Kme2 Q L A T K],peptide microarray binding signal,"[1]; peptide modifications: H3R17me2s H3K18me2, binder concentration: 50 nM",0.00549 ± 0.0002
same,peptide microarray binding signal,"[1]; peptide modifications: H3R17me2s H3K18me2, binder concentration: 500 nM",0.0107 ± 0.00094
same,peptide microarray binding signal,"[2]; peptide modifications: H3R17me2s H3K18me2, binder concentration: 10 nM",0.0163 ± 0.0016
same,peptide microarray binding signal,"[2]; peptide modifications: H3R17me2s H3K18me2, binder concentration: 100 nM",0.0188 ± 0.0013
same,peptide microarray binding signal,[3]; [9],0.02 ± 0.0013
same,peptide microarray binding signal,[3]; [10],0.0106 ± 0.0017
same,peptide microarray binding signal,[4]; [9],0.00296 ± 0.00028
same,peptide microarray binding signal,[4]; [10],0.00259 ± 6.1e-05
TGGKAPRKQLATK [H3 11-23 T G G K A P Rme Kme2 Q L A T K],peptide microarray binding signal,"[1]; peptide modifications: H3R17me1 H3K18me2, binder concentration: 50 nM",0.00837 ± 0.00068
same,peptide microarray binding signal,"[1]; peptide modifications: H3R17me1 H3K18me2, binder concentration: 500 nM",0.0122 ± 0.0013
same,peptide microarray binding signal,"[2]; peptide modifications: H3R17me1 H3K18me2, binder concentration: 10 nM",0.0167 ± 0.002
same,peptide microarray binding signal,"[2]; peptide modifications: H3R17me1 H3K18me2, binder concentration: 100 nM",0.0345 ± 0.0088
same,peptide microarray binding signal,[3]; [11],0.0126 ± 0.0083
same,peptide microarray binding signal,[3]; [12],0.0135 ± 0.01
same,peptide microarray binding signal,[4]; [11],0.00181 ± 0.00018
same,peptide microarray binding signal,[4]; [12],0.001557 ± 1.5e-05
TGGKAPRKQLATK [H3 11-23 T G G K A P Rcit Kme3 Q L A T K],peptide microarray binding signal,"[1]; peptide modifications: H3R17cit H3K18me3, binder concentration: 50 nM",0.00592 ± 0.00019
same,peptide microarray binding signal,"[1]; peptide modifications: H3R17cit H3K18me3, binder concentration: 500 nM",0.012 ± 0.00018
same,peptide microarray binding signal,"[2]; peptide modifications: H3R17cit H3K18me3, binder concentration: 10 nM",0.0112 ± 0.0014
same,peptide microarray binding signal,"[2]; peptide modifications: H3R17cit H3K18me3, binder concentration: 100 nM",0.0317 ± 0.0063
same,peptide microarray binding signal,[3]; [13],0.728 ± 0.052
same,peptide microarray binding signal,[3]; [14],0.45 ± 0.036
same,peptide microarray binding signal,[4]; [13],0.0249 ± 0.0032
same,peptide microarray binding signal,[4]; [14],0.0125 ± 0.0016
TGGKAPRKQLATK [H3 11-23 T G G K A P Rme Kac Q L A T K],peptide microarray binding signal,"[1]; peptide modifications: H3R17me1 H3K18ac, binder concentration: 50 nM",0.00715 ± 0.00026
same,peptide microarray binding signal,"[1]; peptide modifications: H3R17me1 H3K18ac, binder concentration: 500 nM",0.0141 ± 0.00063
same,peptide microarray binding signal,"[2]; peptide modifications: H3R17me1 H3K18ac, binder concentration: 10 nM",0.00931 ± 0.0014
same,peptide microarray binding signal,"[2]; peptide modifications: H3R17me1 H3K18ac, binder concentration: 100 nM",0.0197 ± 0.0049
same,peptide microarray binding signal,[3]; [15],0.00513 ± 0.00068
same,peptide microarray binding signal,[3]; [16],0.0149 ± 0.004
same,peptide microarray binding signal,[4]; [15],0.001208 ± 9.1e-06
same,peptide microarray binding signal,[4]; [16],0.00121 ± 3.2e-05
TGGKAPRKQLATK [H3 11-23 T G G K A P Rme2s Kme Q L A T K],peptide microarray binding signal,"[1]; peptide modifications: H3R17me2s H3K18me1, binder concentration: 50 nM",0.00755 ± 0.00027
same,peptide microarray binding signal,"[1]; peptide modifications: H3R17me2s H3K18me1, binder concentration: 500 nM",0.00986 ± 0.00028
same,peptide microarray binding signal,"[2]; peptide modifications: H3R17me2s H3K18me1, binder concentration: 10 nM",0.0187 ± 0.00059
same,peptide microarray binding signal,"[2]; peptide modifications: H3R17me2s H3K18me1, binder concentration: 100 nM",0.0288 ± 0.002
same,peptide microarray binding signal,[3]; [17],0.0153 ± 0.0029
same,peptide microarray binding signal,[3]; [18],0.0127 ± 0.0012
same,peptide microarray binding signal,[4]; [17],0.00368 ± 0.00012
same,peptide microarray binding signal,[4]; [18],0.00254 ± 3.9e-05
TGGKAPRKQLATK [H3 11-23 T G G K A P Rme2s Kme3 Q L A T K],peptide microarray binding signal,"[1]; peptide modifications: H3R17me2s H3K18me3, binder concentration: 50 nM",0.00476 ± 0.00011
same,peptide microarray binding signal,"[1]; peptide modifications: H3R17me2s H3K18me3, binder concentration: 500 nM",0.00814 ± 0.00026
same,peptide microarray binding signal,"[2]; peptide modifications: H3R17me2s H3K18me3, binder concentration: 10 nM",0.0107 ± 0.0017
same,peptide microarray binding signal,"[2]; peptide modifications: H3R17me2s H3K18me3, binder concentration: 100 nM",0.0204 ± 0.0049
same,peptide microarray binding signal,[3]; [19],0.0681 ± 0.028
same,peptide microarray binding signal,[3]; [20],0.0469 ± 0.0085
same,peptide microarray binding signal,[4]; [19],0.0662 ± 0.01
same,peptide microarray binding signal,[4]; [20],0.0267 ± 0.0059
TGGKAPRKQLATK [H3 11-23 T G G K A P Rcit Kme2 Q L A T K],peptide microarray binding signal,"[1]; peptide modifications: H3R17cit H3K18me2, binder concentration: 50 nM",0.00542 ± 6.7e-05
same,peptide microarray binding signal,"[1]; peptide modifications: H3R17cit H3K18me2, binder concentration: 500 nM",0.0117 ± 0.00022
same,peptide microarray binding signal,"[2]; peptide modifications: H3R17cit H3K18me2, binder concentration: 10 nM",0.00806 ± 0.00083
same,peptide microarray binding signal,"[2]; peptide modifications: H3R17cit H3K18me2, binder concentration: 100 nM",0.0217 ± 0.0032
same,peptide microarray binding signal,[3]; [21],0.0091 ± 0.0018
same,peptide microarray binding signal,[3]; [22],0.00548 ± 0.00043
same,peptide microarray binding signal,[4]; [21],0.000921 ± 7.2e-05
same,peptide microarray binding signal,[4]; [22],0.000865 ± 2.4e-05
TGGKAPRKQLATK [H3 11-23 T G G K A P Rme K Q L A T K],peptide microarray binding signal,"[1]; peptide modifications: H3R17me1, binder concentration: 50 nM",0.0101 ± 0.00079
same,peptide microarray binding signal,"[1]; peptide modifications: H3R17me1, binder concentration: 500 nM",0.0274 ± 0.0035
same,peptide microarray binding signal,"[2]; peptide modifications: H3R17me1, binder concentration: 10 nM",0.00877 ± 0.0015
same,peptide microarray binding signal,"[2]; peptide modifications: H3R17me1, binder concentration: 100 nM",0.0348 ± 0.0049
same,peptide microarray binding signal,[3]; [23],0.00176 ± 7.5e-05
same,peptide microarray binding signal,[3]; [24],0.00103 ± 2.1e-05
same,peptide microarray binding signal,[4]; [23],0.00326 ± 7.1e-05
same,peptide microarray binding signal,[4]; [24],0.00265 ± 0.00014
